38 targets from the supplement of paper PMC10849652 can be followed below.

Targets with a hit are over-represented here; the source holds about 7,900 in all. About 0.6% of all pairs of compound and target were hits.

Sequence of UniProt Q96GA3 (Q96GA3 whole entry, looked up): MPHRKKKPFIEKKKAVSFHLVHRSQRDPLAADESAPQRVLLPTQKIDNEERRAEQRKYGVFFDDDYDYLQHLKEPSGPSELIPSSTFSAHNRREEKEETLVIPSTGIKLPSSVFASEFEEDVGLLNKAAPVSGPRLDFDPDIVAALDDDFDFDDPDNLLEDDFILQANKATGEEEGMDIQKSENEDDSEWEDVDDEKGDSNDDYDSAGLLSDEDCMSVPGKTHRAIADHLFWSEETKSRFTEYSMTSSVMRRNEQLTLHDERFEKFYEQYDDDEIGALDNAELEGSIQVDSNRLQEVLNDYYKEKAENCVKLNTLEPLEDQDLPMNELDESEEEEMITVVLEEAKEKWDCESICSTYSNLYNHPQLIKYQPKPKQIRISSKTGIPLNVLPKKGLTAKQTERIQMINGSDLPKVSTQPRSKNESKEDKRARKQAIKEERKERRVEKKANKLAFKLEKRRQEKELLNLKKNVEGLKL
Sequence of UniProt Q9HCC0 (Q9HCC0 whole entry, looked up): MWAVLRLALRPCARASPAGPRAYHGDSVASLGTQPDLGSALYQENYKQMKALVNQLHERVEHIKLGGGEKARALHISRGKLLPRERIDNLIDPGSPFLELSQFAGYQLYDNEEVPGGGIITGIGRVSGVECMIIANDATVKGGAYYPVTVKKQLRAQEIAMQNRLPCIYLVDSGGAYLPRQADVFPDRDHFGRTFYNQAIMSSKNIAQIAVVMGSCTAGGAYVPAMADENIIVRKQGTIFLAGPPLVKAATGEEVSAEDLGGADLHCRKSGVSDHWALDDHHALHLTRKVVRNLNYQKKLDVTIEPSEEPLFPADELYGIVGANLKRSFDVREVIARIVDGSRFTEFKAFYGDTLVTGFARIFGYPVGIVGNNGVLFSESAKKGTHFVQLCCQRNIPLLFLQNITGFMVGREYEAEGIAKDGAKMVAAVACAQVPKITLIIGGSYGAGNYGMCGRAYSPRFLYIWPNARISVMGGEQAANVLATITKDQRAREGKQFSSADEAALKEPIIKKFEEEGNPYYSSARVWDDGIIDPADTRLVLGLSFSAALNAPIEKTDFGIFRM
Sequence of UniProt O43766 (O43766 whole entry, looked up): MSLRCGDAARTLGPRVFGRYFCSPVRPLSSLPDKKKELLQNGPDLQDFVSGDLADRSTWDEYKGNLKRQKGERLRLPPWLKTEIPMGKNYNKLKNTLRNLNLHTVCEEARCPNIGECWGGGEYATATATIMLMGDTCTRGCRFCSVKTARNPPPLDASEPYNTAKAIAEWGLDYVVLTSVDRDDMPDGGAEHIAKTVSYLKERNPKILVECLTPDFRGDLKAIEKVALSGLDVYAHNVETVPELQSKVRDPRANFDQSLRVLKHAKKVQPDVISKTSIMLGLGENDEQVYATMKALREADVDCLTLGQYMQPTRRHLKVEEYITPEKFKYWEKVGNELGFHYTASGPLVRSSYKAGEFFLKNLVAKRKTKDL
Sequence of UniProt Q6N075 (Q6N075 whole entry, looked up): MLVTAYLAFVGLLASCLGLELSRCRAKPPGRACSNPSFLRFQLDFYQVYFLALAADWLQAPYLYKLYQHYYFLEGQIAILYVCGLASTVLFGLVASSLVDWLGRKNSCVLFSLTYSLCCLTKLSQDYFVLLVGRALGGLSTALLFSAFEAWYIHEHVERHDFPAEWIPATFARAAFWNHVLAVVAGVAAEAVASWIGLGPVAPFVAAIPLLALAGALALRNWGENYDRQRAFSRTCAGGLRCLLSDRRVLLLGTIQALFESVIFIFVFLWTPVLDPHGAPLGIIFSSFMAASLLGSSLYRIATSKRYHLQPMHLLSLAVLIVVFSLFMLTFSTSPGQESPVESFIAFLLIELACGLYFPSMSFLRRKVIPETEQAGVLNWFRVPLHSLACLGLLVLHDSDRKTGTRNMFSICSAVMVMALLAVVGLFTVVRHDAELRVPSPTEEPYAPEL
Sequence of UniProt Q92615 (Q92615 whole entry, looked up): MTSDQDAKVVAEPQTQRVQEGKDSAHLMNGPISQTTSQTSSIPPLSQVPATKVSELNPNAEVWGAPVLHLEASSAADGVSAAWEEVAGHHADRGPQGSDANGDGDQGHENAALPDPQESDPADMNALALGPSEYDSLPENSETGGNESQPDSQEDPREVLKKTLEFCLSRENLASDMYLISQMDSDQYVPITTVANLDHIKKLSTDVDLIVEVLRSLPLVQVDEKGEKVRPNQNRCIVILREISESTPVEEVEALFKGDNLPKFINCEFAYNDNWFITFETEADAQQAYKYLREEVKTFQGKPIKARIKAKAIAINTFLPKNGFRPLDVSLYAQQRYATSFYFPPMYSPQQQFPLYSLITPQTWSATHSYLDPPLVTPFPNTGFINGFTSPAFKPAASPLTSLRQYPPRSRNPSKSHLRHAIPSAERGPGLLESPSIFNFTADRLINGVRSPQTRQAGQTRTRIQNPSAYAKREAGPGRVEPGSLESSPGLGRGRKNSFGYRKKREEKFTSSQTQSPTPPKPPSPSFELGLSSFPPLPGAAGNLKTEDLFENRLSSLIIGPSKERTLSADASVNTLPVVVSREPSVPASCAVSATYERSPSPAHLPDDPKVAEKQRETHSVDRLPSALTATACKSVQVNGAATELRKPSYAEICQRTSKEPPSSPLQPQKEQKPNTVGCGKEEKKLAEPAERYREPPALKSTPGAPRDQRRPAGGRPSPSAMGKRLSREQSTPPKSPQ
Sequence of UniProt Q8TBB5 (Q8TBB5 whole entry, looked up): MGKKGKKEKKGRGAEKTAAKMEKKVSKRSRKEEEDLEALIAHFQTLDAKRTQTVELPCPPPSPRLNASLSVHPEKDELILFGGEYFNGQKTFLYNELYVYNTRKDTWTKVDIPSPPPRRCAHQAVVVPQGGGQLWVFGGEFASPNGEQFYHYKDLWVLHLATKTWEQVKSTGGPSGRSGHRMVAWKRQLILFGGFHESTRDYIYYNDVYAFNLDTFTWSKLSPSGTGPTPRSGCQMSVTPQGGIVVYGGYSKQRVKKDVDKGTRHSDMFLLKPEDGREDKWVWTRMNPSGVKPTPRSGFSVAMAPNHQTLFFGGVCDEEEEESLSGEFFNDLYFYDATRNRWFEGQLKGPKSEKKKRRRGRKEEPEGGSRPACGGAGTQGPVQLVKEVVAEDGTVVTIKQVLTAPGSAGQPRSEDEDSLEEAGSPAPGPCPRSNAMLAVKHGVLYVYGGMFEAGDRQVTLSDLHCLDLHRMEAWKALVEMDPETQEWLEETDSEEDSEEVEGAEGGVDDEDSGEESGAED
Sequence of UniProt Q8IW41 (Q8IW41 whole entry, looked up): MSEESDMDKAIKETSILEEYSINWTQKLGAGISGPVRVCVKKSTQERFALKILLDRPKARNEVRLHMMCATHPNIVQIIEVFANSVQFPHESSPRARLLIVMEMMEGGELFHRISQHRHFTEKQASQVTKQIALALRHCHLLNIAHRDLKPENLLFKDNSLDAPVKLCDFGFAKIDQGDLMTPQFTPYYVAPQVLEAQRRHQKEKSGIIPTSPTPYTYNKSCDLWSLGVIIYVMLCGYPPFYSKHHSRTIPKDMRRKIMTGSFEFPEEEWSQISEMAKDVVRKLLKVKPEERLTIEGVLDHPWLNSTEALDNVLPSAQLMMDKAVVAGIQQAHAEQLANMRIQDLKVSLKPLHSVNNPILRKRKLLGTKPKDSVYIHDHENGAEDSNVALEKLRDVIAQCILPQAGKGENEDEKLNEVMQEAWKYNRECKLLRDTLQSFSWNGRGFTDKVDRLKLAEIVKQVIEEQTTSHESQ
Sequence of UniProt Q14624 (Q14624 whole entry, looked up): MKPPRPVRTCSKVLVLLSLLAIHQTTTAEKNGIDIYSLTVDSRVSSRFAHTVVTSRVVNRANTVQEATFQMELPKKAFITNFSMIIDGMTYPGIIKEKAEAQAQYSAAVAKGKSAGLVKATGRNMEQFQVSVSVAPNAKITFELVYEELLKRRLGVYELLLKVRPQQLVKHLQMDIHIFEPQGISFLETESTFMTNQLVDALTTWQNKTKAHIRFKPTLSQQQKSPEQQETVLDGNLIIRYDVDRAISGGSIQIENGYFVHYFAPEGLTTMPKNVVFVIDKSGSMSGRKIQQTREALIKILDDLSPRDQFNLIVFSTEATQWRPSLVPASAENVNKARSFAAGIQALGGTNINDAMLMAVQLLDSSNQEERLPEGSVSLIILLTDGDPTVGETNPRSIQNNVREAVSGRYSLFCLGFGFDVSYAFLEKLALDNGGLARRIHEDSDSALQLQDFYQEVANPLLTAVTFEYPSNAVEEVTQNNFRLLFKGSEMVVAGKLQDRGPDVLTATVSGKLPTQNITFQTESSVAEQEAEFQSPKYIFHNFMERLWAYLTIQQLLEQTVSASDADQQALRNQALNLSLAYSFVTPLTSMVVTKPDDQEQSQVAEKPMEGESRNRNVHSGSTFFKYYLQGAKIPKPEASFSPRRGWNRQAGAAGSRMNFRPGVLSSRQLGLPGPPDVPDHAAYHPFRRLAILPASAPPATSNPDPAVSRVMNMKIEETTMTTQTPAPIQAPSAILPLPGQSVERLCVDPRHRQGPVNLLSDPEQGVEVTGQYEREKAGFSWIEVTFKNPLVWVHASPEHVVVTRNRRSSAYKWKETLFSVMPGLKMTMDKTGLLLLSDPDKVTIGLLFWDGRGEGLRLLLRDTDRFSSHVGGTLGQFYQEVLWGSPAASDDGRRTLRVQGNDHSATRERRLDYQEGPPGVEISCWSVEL
Sequence of UniProt Q9H0C8 (Q9H0C8 whole entry, looked up): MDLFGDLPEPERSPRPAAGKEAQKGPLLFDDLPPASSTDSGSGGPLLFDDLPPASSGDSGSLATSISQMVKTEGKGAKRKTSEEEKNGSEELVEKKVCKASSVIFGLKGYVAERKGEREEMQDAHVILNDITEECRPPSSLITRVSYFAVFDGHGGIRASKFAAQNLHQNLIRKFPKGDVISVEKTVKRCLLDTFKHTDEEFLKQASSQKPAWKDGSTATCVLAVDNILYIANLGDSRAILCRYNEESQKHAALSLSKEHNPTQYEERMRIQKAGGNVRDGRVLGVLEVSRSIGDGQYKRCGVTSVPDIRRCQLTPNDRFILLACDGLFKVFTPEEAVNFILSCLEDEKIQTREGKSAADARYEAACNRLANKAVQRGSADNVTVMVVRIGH

Compound in the first assay: CC(C)N(C[C@H]1O[C@@H](n2cnc3c(N)ncnc32)[C@H](O)[C@@H]1O)[C@H]1C[C@@H](CCc2nc3cc(C(C)(C)C)ccc3[nH]2)C1 [pinometostat]
Nature of the assay: log2 fold change, soluble protein after heating vs DMSO (PISA); higher = thermal stabilisation; K562 cells, 10 uM, 30 min; active = over 0.2 and 3.5 SD of the protein, either way, in both replicates (recomputed). In outline: (§1)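 Soluble protein was defined as the supernatant after 21,000xg for 90 min. It came from K562 cells at 2×10^6 cells/mL given 10 μM compound for 30 min, heated in aliquots for 3 min across 48°C-58°C, pooled, and extracted in PBS with 0.5% NP-40 at 4°C, and was quantified by TMTpro 16plex LC-MS/MS with equalised channel sums. Thermal stability against control samples, from duplicates, is reported as log2 fold change.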
As for KLHDC4 (UniProt Q8TBB5), the log2 fold change was 0.199 (inactive).

As to LSS (UniProt P48449), the log2 fold change is -0.116 (inactive).

Take MAN2B2 (UniProt Q9Y2E5): the log2 fold change was 0.089 (inactive).

Consider KHDC4 (UniProt Q7Z7F0), for which the log2 fold change was -0.001 (inactive).

With MCCC2 (UniProt Q9HCC0), the log2 fold change was -0.05 (inactive).

On to MAPKAPK5 (UniProt Q8IW41), for which the log2 fold change is -0.042 (inactive).

Consider JMJD6 isoform 3 (UniProt Q6NYC1), for which the log2 fold change is -0.016 (inactive).

Turning to LARP4B (UniProt Q92615), the log2 fold change was 0.143 (inactive).

In the case of LEO1 (UniProt Q8WVC0), the log2 fold change is 0.019 (inactive).

For KDM1A isoform 2 (UniProt O60341), the log2 fold change is 0.046 (inactive).

For MFSD5 isoform 2 (UniProt Q6N075), the log2 fold change was 0.049 (inactive).

Take ITIH4 (UniProt Q14624): the log2 fold change is -0.117 (inactive).

Turning to LARP4 isoform 4 (UniProt Q71RC2), the log2 fold change is 0.114 (inactive).

With LTV1 (UniProt Q96GA3), the log2 fold change is 0.249 (inactive).

Take LIAS (UniProt O43766): the log2 fold change is -0.011 (inactive).

Compound in the next assay: CC1=C(C(CC(=O)N1)C2=CC=C(C=C2)C(F)(F)F)C(=O)NC3=C(C=C4C(=C3)C=NN4)F
Described as above. The gist of the method:
as §1
Take KPNA6 (UniProt O60684): the log2 fold change is 0.04 (inactive).

For the target KDM3B (UniProt Q7LBC6), the log2 fold change is -0.018 (inactive).

Regarding LMBRD2 (UniProt Q68DH5), the log2 fold change was -0.007 (inactive).

Regarding ME2 (UniProt P23368), the log2 fold change is -0.048 (inactive).

For the target ILKAP (UniProt Q9H0C8), the log2 fold change is 0.017 (inactive).

Regarding MFN2 (UniProt O95140), the log2 fold change was -0.022 (inactive).

Consider INPP5B (UniProt P32019), for which the log2 fold change is 0.042 (inactive).

As to LARP1 (UniProt Q6PKG0), the log2 fold change is 0.021 (inactive).

On to MIER1 isoform 12 (UniProt Q8N108), for which the log2 fold change is 0.027 (inactive).

Take L2HGDH (UniProt Q9H9P8): the log2 fold change was -0.018 (inactive).

As to KRAS isoform 2 (UniProt P01116), the log2 fold change is 0.001 (inactive).

Turning to LTO1 (UniProt Q8WV07), the log2 fold change is 0.04 (inactive).

MFN1 (UniProt Q8IWA4): the log2 fold change was 0.015 (inactive).

In the case of IKZF1 (UniProt Q13422), the log2 fold change is 0.02 (inactive).

For MAP3K7 (UniProt O43318), the log2 fold change is 0.024 (inactive).

Turning to KIF3A (UniProt Q9Y496), the log2 fold change is 0.087 (inactive).

On to IMMT isoform 4 (UniProt Q16891), for which the log2 fold change is 0.017 (inactive).

Turning to LDLR (UniProt P01130), the log2 fold change is 0.019 (inactive).

For LMNA (UniProt P02545), the log2 fold change is 0.005 (inactive).

As to MAGI1 (UniProt Q96QZ7), the log2 fold change was -0.016 (inactive).

Take MAP3K4 isoform 2 (UniProt Q9Y6R4): the log2 fold change is -0.033 (inactive).

On to IWS1 (UniProt Q96ST2), for which the log2 fold change was -0.044 (inactive).

For INTS5 (UniProt Q6P9B9), the log2 fold change was -0.102 (inactive).

Turning to KLHDC4 (UniProt Q8TBB5), the log2 fold change is -0.123 (inactive).

With LSS (UniProt P48449), the log2 fold change is -0.022 (inactive).

Regarding MAN2B2 (UniProt Q9Y2E5), the log2 fold change was 0.064 (inactive).

Regarding KHDC4 (UniProt Q7Z7F0), the log2 fold change is 0.008 (inactive).

Take MCCC2 (UniProt Q9HCC0): the log2 fold change was 0 (inactive).

On to MAPKAPK5 (UniProt Q8IW41), for which the log2 fold change was -0.161 (inactive).

Consider JMJD6 isoform 3 (UniProt Q6NYC1), for which the log2 fold change was 0.013 (inactive).

As for LARP4B (UniProt Q92615), the log2 fold change is 0 (inactive).

Consider LEO1 (UniProt Q8WVC0), for which the log2 fold change is 0.019 (inactive).

Regarding KDM1A isoform 2 (UniProt O60341), the log2 fold change was 0.012 (inactive).

Turning to MFSD5 isoform 2 (UniProt Q6N075), the log2 fold change is 0.039 (inactive).

With ITIH4 (UniProt Q14624), the log2 fold change is 0.251 (inactive).

In the case of LARP4 isoform 4 (UniProt Q71RC2), the log2 fold change was 0.133 (inactive).

LTV1 (UniProt Q96GA3): the log2 fold change was -0.005 (inactive).

Take LIAS (UniProt O43766): the log2 fold change was 0.003 (inactive).

Compound in the next assay: CC1=C(C2=C(C=C1)C(=O)C3=CC=CC=C3N2CCCN)C
The description is as above. In outline:
as §1
Regarding KPNA6 (UniProt O60684), the log2 fold change was -0.15 (inactive).

As for KDM3B (UniProt Q7LBC6), the log2 fold change is -0.007 (inactive).

As to LMBRD2 (UniProt Q68DH5), the log2 fold change is 0.012 (inactive).

Regarding ME2 (UniProt P23368), the log2 fold change is -0.042 (inactive).

Take ILKAP (UniProt Q9H0C8): the log2 fold change was 0.032 (inactive).

With MFN2 (UniProt O95140), the log2 fold change was 0.049 (inactive).

For the target INPP5B (UniProt P32019), the log2 fold change is -0.077 (inactive).

As to LARP1 (UniProt Q6PKG0), the log2 fold change is -0.303 (active).

With MIER1 isoform 12 (UniProt Q8N108), the log2 fold change was -0.122 (inactive).

In the case of L2HGDH (UniProt Q9H9P8), the log2 fold change was 0.029 (inactive).

KRAS isoform 2 (UniProt P01116): the log2 fold change is 0.072 (inactive).

In the case of LTO1 (UniProt Q8WV07), the log2 fold change is 0.041 (inactive).

As to MFN1 (UniProt Q8IWA4), the log2 fold change is 0.098 (inactive).

As for IKZF1 (UniProt Q13422), the log2 fold change is 0.275 (inactive).

In the case of MAP3K7 (UniProt O43318), the log2 fold change was 0.006 (inactive).

Regarding KIF3A (UniProt Q9Y496), the log2 fold change is -0.081 (inactive).

IMMT isoform 4 (UniProt Q16891): the log2 fold change was 0.01 (inactive).

For the target LDLR (UniProt P01130), the log2 fold change was -0.058 (inactive).

Consider LMNA (UniProt P02545), for which the log2 fold change was -0.017 (inactive).

For MAGI1 (UniProt Q96QZ7), the log2 fold change is 0.07 (inactive).

Consider MAP3K4 isoform 2 (UniProt Q9Y6R4), for which the log2 fold change is 0.002 (inactive).

With IWS1 (UniProt Q96ST2), the log2 fold change is -0.301 (active).

For INTS5 (UniProt Q6P9B9), the log2 fold change is 0.073 (inactive).

Turning to KLHDC4 (UniProt Q8TBB5), the log2 fold change is 0.159 (inactive).

As to LSS (UniProt P48449), the log2 fold change is -0.195 (inactive).

In the case of MAN2B2 (UniProt Q9Y2E5), the log2 fold change was -0.048 (inactive).

For the target KHDC4 (UniProt Q7Z7F0), the log2 fold change was 0.021 (inactive).

MCCC2 (UniProt Q9HCC0): the log2 fold change is 0.003 (inactive).

Take MAPKAPK5 (UniProt Q8IW41): the log2 fold change was 0.002 (inactive).

For the target JMJD6 isoform 3 (UniProt Q6NYC1), the log2 fold change was 0.102 (inactive).

In the case of LARP4B (UniProt Q92615), the log2 fold change was 0.034 (inactive).

LEO1 (UniProt Q8WVC0): the log2 fold change was -0.394 (active).

Turning to KDM1A isoform 2 (UniProt O60341), the log2 fold change is -0.05 (inactive).

For the target MFSD5 isoform 2 (UniProt Q6N075), the log2 fold change is -0.061 (inactive).

With ITIH4 (UniProt Q14624), the log2 fold change is -0.148 (inactive).

On to LARP4 isoform 4 (UniProt Q71RC2), for which the log2 fold change was -0.054 (inactive).

Regarding LTV1 (UniProt Q96GA3), the log2 fold change was -0.726 (active).

For the target LIAS (UniProt O43766), the log2 fold change was -0.01 (inactive).
